Data as given in the supplement of paper PMC11006884.
The full data set covers some 6,500 targets. This sample favours those with a hit. About 2% of all pairs of compound and target were hits.

Compound: COC(=O)C#Cc1ccccc1 [methyl 3-phenylpropiolate]
Assay: log2 ratio of iodoacetamide-alkyne labeling of the cysteine site, DMSO over compound (competition); higher = stronger covalent engagement of the cysteine by the compound, active = 1 or more
Conditions: 500 µM; treatment time 1 h; system: HEK293T cell lysate
Procedure, shortened: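 HEK293T lysate (2 mg/mL) was incubated with electrophile (500 µM) or vehicle for 1 h at ambient temperature and then with iodoacetamide alkyne for 1 h. Labelled proteins were clicked to sCIP-TMT reagents, pooled, digested, enriched on streptavidin and measured by Orbitrap Eclipse LC-MS/MS with FAIMS, with FragPipe quantification. The per-cysteine log2 competition ratio is mean control-channel reporter intensity over mean compound-channel reporter intensity. Across three replicates with duplicate channels, cysteines quantified in only one replicate were excluded.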

Sequence of UniProt Q92598 (Q92598 whole entry, looked up): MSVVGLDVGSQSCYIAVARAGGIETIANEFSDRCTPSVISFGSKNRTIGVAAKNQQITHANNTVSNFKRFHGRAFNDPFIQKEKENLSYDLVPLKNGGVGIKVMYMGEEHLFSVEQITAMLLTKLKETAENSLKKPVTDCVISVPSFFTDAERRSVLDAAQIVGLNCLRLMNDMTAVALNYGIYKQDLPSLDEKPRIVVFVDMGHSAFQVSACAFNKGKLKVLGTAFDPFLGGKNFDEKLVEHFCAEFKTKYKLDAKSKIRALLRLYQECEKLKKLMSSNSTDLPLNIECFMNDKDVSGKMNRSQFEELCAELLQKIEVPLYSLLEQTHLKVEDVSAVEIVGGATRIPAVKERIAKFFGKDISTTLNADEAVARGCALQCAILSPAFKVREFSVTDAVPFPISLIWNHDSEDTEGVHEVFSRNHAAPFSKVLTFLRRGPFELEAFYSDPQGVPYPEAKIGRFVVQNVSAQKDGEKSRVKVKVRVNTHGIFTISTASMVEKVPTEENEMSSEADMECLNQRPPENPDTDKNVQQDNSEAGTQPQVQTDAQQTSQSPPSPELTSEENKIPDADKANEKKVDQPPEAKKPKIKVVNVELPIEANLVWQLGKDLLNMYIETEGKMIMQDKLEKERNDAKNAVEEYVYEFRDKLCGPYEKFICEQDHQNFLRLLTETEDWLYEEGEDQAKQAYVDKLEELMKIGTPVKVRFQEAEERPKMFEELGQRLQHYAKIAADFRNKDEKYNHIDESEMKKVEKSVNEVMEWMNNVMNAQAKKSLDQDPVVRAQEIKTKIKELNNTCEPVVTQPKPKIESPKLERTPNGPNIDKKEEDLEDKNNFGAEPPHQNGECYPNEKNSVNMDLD
Sequence of UniProt Q92538 (Q92538 whole entry, looked up): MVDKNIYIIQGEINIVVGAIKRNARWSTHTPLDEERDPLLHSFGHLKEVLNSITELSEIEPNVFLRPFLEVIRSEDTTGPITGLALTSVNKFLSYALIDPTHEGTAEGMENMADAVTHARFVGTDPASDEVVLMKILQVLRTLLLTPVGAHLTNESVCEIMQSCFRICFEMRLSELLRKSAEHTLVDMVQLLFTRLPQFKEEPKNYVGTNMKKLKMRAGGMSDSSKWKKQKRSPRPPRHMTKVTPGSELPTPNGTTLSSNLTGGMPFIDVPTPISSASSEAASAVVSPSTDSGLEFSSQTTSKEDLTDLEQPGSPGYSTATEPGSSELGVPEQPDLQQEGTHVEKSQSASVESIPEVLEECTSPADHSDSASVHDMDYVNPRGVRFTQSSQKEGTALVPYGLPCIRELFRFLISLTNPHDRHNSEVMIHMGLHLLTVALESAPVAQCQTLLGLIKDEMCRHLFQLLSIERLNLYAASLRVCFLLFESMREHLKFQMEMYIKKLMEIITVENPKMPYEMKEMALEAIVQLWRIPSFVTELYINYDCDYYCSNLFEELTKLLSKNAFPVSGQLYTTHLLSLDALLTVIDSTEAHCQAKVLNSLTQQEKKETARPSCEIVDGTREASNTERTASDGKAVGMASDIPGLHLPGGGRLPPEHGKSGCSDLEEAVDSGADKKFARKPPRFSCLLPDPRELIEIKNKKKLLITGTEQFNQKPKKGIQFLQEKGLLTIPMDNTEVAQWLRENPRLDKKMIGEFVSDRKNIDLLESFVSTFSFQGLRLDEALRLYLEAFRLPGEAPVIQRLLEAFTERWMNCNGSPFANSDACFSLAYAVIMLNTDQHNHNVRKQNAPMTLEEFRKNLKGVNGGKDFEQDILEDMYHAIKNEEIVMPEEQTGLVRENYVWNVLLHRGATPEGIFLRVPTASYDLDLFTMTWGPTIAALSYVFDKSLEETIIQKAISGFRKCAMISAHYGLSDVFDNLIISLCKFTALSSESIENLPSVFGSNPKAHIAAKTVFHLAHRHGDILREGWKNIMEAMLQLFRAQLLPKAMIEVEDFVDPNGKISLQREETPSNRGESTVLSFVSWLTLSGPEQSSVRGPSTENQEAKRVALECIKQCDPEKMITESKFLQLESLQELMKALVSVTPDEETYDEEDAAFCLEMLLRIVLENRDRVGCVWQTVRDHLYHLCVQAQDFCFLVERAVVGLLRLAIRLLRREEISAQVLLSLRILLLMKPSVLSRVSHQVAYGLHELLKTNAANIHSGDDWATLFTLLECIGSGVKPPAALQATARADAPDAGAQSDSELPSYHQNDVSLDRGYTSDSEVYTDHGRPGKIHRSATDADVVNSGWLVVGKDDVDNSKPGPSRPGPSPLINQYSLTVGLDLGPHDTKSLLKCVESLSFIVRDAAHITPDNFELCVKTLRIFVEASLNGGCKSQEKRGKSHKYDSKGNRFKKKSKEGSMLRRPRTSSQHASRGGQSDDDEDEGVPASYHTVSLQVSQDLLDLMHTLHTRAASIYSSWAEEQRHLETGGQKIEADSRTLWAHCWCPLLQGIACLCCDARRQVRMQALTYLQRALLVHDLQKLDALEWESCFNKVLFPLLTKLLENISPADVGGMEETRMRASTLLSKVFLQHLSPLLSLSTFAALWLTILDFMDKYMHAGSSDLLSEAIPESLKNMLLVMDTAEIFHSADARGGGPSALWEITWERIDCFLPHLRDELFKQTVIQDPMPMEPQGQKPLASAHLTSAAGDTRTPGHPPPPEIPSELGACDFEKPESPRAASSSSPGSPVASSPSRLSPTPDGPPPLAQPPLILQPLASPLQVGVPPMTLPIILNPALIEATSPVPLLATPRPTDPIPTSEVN
Sequence of UniProt Q9BRA2 (Q9BRA2 whole entry): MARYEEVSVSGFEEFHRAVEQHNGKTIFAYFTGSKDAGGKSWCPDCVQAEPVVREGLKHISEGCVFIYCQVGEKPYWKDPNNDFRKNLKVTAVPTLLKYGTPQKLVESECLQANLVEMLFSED
Sequence of UniProt Q96KQ7 (Q96KQ7 whole entry, looked up): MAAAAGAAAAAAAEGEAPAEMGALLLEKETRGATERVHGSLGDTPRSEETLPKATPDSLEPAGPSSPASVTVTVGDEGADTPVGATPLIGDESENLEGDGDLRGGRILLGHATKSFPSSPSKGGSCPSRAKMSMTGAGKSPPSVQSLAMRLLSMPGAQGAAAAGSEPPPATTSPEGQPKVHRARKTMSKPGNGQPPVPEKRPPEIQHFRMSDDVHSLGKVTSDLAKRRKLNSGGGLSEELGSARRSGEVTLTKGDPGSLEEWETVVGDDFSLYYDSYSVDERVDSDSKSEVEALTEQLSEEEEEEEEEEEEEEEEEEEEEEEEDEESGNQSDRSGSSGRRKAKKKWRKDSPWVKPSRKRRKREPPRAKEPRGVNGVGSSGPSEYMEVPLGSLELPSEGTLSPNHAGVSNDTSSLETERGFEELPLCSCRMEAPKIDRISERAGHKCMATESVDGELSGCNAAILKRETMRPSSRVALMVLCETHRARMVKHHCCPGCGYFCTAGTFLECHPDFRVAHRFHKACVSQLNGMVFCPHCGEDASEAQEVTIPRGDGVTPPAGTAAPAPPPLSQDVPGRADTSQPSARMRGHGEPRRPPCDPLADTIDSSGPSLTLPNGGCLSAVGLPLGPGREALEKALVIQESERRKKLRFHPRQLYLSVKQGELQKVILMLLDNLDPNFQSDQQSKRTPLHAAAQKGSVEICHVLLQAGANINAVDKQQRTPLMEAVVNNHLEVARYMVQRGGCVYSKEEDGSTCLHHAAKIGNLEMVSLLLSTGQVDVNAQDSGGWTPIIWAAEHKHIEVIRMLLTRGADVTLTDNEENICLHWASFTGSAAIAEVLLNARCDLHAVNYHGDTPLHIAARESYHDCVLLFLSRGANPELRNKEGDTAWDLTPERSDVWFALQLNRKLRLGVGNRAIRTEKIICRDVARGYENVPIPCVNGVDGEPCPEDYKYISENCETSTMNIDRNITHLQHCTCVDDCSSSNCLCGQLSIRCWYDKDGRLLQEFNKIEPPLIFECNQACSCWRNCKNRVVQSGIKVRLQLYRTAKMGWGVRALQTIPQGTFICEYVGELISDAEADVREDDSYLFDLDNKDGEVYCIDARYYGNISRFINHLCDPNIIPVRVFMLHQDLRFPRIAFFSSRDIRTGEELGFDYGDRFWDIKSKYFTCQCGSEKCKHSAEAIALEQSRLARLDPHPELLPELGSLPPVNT
Sequence of UniProt Q7Z5L9 (Q7Z5L9 whole entry, looked up): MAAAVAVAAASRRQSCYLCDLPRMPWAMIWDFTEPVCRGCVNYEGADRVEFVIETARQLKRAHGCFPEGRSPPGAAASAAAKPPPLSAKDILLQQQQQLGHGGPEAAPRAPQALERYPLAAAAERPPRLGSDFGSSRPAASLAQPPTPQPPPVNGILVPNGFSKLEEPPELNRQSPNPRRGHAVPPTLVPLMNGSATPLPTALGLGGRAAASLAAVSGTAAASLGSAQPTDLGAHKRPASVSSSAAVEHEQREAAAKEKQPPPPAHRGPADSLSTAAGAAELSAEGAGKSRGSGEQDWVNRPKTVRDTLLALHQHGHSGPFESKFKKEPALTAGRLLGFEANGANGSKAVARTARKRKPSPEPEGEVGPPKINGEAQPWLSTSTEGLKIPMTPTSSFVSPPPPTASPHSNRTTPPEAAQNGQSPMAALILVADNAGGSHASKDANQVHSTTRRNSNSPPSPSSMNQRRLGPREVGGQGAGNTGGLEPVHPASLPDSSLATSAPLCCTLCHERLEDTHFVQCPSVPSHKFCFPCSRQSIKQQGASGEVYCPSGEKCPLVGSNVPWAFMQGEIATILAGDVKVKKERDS
Sequence of UniProt Q5TC12 (Q5TC12 whole entry, looked up): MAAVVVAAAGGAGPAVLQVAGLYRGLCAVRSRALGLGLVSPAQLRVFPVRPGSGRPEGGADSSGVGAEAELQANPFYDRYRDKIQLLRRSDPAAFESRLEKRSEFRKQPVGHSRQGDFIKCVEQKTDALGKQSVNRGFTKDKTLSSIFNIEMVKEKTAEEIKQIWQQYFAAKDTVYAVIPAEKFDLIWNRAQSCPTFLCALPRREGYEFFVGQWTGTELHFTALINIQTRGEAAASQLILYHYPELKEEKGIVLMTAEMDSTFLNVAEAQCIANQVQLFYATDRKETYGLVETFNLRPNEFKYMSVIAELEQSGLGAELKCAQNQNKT

Target | log2 ratio of iodoacetamide-alkyne labeling
DHX37 C1026 (UniProt Q8IY37) | 0.317 (inactive)
UniProt Q7LBC6_C1212 | 0.571 (inactive)
AKAP1 C102 (UniProt Q92667) | 0.334 (inactive)
EHMT2 C617 (UniProt Q96KQ7) | 0.759 (inactive)
PDLIM5 C446 (UniProt Q96HC4) | 0.0755 (inactive)
GBF1 C1766 (UniProt Q92538) | 0.302 (inactive)
EXOC6 C28 (UniProt Q8TAG9) | 0.489 (inactive)
UniProt Q7RTV0_C11 | -0.0735 (inactive)
DDX54 C73 (UniProt Q8TDD1) | 0.301 (inactive)
EDC3 C137 (UniProt Q96F86) | 1.09 (active)
SLFN11 C6 (UniProt Q7Z7L1) | 0.329 (inactive)
AKT1S1 C61 (UniProt Q96B36) | 0.266 (inactive)
PDLIM5 C449 (UniProt Q96HC4) | 0.0755 (inactive)
MYBBP1A C942 (UniProt Q9BQG0) | 0.523 (inactive)
HSPH1 C650 (UniProt Q92598) | 0.025 (inactive)
ZFYVE16 C174 (UniProt Q7Z3T8) | 0.35 (inactive)
ATRIP C74 (UniProt Q8WXE1) | 0.563 (inactive)

Target | log2 ratio of iodoacetamide-alkyne labeling
MARC1 C273 (UniProt Q5VT66) | 0.102 (inactive)
IRF2BP1 C363 (UniProt Q8IU81) | 0.0738 (inactive)
ATPAF1 C321 (UniProt Q5TC12) | 0.464 (inactive)
IRF2BP2 C16 (UniProt Q7Z5L9) | 0.113 (inactive)
UniProt Q8N1G2_C794 | 0.107 (inactive)
UniProt Q8WVB3_C244 | 0.59 (inactive)
HNRNPAB C98 (UniProt Q99729) | -0.0694 (inactive)
ACO2 C448 (UniProt Q99798) | 1.71 (active)
LPCAT1 C216 (UniProt Q8NF37) | 0.211 (inactive)
PTCD3 C642 (UniProt Q96EY7) | 0.535 (inactive)
AKAP1 C389 (UniProt Q92667) | 1.15 (active)
MMS19 C549 (UniProt Q96T76) | 1.36 (active)
NSD1 C1689 (UniProt Q96L73) | 0.216 (inactive)
TXNDC17 C43 (UniProt Q9BRA2) | 1.34 (active)
GIGYF2 C289 (UniProt Q6Y7W6) | -0.00206 (inactive)
UniProt Q8WZA9_C504 | 0.0403 (inactive)
INTS1 C1701 (UniProt Q8N201) | -0.0332 (inactive)
